Measurements: PubChem BioAssay
Calls of active or inactive are those of the source. How the calls were made is not given here.

Target: Pantothenate synthetase (Mycobacterium tuberculosis (strain ATCC 25618 / H37Rv)) (UniProt P9WIL5)
Assay: Coupled enzyme confirmation of inhibitors against recombinant Mtb PanC (AID 375);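 further: 0% = full reaction with vehicle and 100% = no enzyme background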
Settings: coupled enzyme assay; at 10 µM, hits give high values

Pantothenate synthetase (Mycobacterium tuberculosis (strain ATCC 25618 / H37Rv)), sequence (P9WIL5 whole entry, looked up): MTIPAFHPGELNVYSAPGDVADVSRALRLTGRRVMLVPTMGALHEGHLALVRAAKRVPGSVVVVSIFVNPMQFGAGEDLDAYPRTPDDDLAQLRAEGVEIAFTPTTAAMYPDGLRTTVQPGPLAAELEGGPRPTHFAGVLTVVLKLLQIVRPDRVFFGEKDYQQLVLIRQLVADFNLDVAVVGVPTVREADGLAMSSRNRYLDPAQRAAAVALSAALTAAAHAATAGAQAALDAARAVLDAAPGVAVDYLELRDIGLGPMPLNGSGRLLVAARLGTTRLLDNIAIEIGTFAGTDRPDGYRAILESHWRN

| Structure (SMILES) | inhibition |
| --- | --- |
| Cc1c(C(=O)O)oc2ccc(S(=O)(=O)NCc3ccccc3)cc12 | 0% (inactive) |
| COc1cc2[nH]c3c(=O)n(CCN(C(C)C)C(C)C)cnc3c2cc1OC | 10% (inactive) |
| Cc1onc(-c2ccccc2Cl)c1C(=O)Nc1cccc(-c2cn3cccnc3n2)c1 | 7% (inactive) |
| CC(C)COC(=O)C1C2C=CC3(CN(C(C)c4ccc(Br)cc4)C(=O)C13)O2 (stereo not given) | 8% (inactive) |
| Cc1onc(-c2ccccc2Cl)c1C(=O)N1CCc2ccccc21 | 0% (inactive) |
| Cc1cc(Oc2ccccc2)nc(-c2ccccc2)n1 | 0% (inactive) |
| CN1CCN(C(=O)CCC(=O)c2ccc(F)cc2)CC1 | 9% (inactive) |
| Cc1nc(C)c(C(=O)Nc2ccc(Oc3ccccc3)cc2)o1 | 0% (inactive) |
| CCOC(=O)CSc1nnc(CNC(=O)c2ccc(S(=O)(=O)N3CCCC3)cc2)n1C | 10% (inactive) |
| CCc1ccc(C=NC23CN4CN(CN(C4)C2)C3)s1 | 0% (inactive) |
| Cc1cccn2c(=O)c3cc(C#N)c(=NC(=O)c4cccnc4)n(CC4CCCO4)c3nc12 (stereo not given) | 0% (inactive) |
| O=C(NCCO)c1cc2ccccc2cc1O | 0% (inactive) |
| O=C1C2C3C=CC(C3)C2C(=O)N1CNc1ccc(O)cc1 (stereo not given) | 3% (inactive) |
| COc1ccccc1CC(=O)NCC1CCCO1 (stereo not given) | 0% (inactive) |
| CS(=O)(=O)N(Cc1ccccc1)c1ccc(C(=O)N2CCOCC2)cc1 | 0% (inactive) |
| CC(=O)Nc1ccccc1OCC(=O)c1cc(C)n(Cc2cccs2)c1C | 0% (inactive) |
| CC(C)Cc1nnc(NS(=O)(=O)c2ccc(Cl)cc2)s1 | 0% (inactive) |
| NC(=O)C1CCN(C(=S)c2cccs2)CC1 | 0% (inactive) |
| FC(F)(F)c1nnc2sc(-c3cccs3)nn12 | 4% (inactive) |
| CC(=O)OC(C(=O)NCc1ccco1)c1cccnc1 (stereo not given) | 0% (inactive) |

| Structure (SMILES) | inhibition |
| --- | --- |
| COc1ccc(/C(O)=C2\C(=O)C(=O)N(c3cc(C)on3)C2c2ccccc2OC)cc1 (stereo not given) | 0% (inactive) |
| COCCCn1c(SCC(=O)N2CCc3ccccc32)nnc1-c1ccoc1C | 9% (inactive) |
| COc1cc(C(=O)N(C)c2nnc(-c3cccnc3)s2)cc(OC)c1OC | 0% (inactive) |
| Cc1cc(C)n(-c2nc(C)nc3sc4c(c23)CCC(C)C4)n1 (stereo not given) | 0% (inactive) |
| O=C(CS(=O)(=O)c1cn(Cc2ccc(Cl)cc2)c2ccccc12)N1CCOCC1 | 0% (inactive) |
| Clc1ccc(Nc2ncnc3c2cnn3-c2ccccc2)cc1 | 6% (inactive) |
| CC1CC(C)CN(CC(=O)Nc2ccc(S(N)(=O)=O)cc2)C1 (stereo not given) | 0% (inactive) |
| CC(=O)c1cc(-c2ccccc2)n(CC(=O)N2CCN(C3CCCC3)CC2)c1C | 11% (inactive) |
| O=C(c1ccco1)N1CCN(C(=O)c2ccc(Cn3cc(Br)cn3)o2)CC1 | 4% (inactive) |
| Cc1oc(-c2ccccc2)cc1C(N)=O | 0% (inactive) |
| COc1cccc(NC(=O)CSc2nnc(-c3cc(-c4ccccn4)nc4ccccc34)o2)c1 | 2% (inactive) |
| O=C(CCN1C(=O)C2C3C=CC(C3)C2C1=O)Nc1c(F)cc(F)cc1Br (stereo not given) | 0% (inactive) |
| Cc1cc(NC(=O)CSc2nc3c(c(=O)n2Cc2ccccc2)SC(C)C3)no1 (stereo not given) | 0% (inactive) |
| CC1CCN(Cc2ccc(NC(=O)C3CCN(c4nnc(-n5cccc5)s4)CC3)cc2)CC1 | 0% (inactive) |
| Oc1ccc(Nc2nc(-c3ccc(O)cc3)cs2)cc1 | 2% (inactive) |
| Cc1csc(NC(=O)CSc2nsc(SCC(=O)Nc3nc(C)cs3)c2C#N)n1 | 2% (inactive) |
| O=C(Nc1ccccc1N1CCN(c2ccc(F)cc2)CC1)c1ccccc1 | 0% (inactive) |
| CCOC(=O)C1CCN(c2c(NC3CCCc4ccccc43)c(=O)c2=O)CC1 (stereo not given) | 2% (inactive) |
| CCCCOc1ccc(-c2nnn(C(C)(C)C(=O)OC)n2)cc1 | 5% (inactive) |
| COc1ccc(-c2nnc3sc(-c4c(OC)cccc4OC)nn23)cc1 | 6% (inactive) |
